Results filed as inconclusive are left out. Entries that show only a call come without a potency. The source made the active and inactive calls. Calls come from the whole dose curve; as a rule, active = well fitted inhibition curve with a large enough effect; inconclusive = small, poorly fitted or top-dose-only effect; inactive = flat fitted curve, though single readings scatter. Square brackets hold non-standard residues; d marks the D form. Peptide text beside a SMILES is read from it. Orn = NCCC[CH](N)C(=O)O
How the values were obtained:
Assay in all cases: qHTS profiling for inhibitors of Plasmodium falciparum proliferation (AID 504749); note: nearly all actives have a fitted effect of over 60% in size
Details in all cases: P. falciparum in erythrocytes, SYBR Green DNA, 72 h; series mostly up to 28.7 µM
AS120 = tested on: AS120
How it was run: (§1)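 Three-day growth assay of blood-stage parasites in erythrocytes (0.3% parasitemia, 2.5% hematocrit) at 37 C, 5% CO2, quantified by SYBR Green DNA staining after overnight detergent lysis.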

ATS95 = tested on: ATS95
How it was run: as §1

CP191 = tested on: CP191
How it was run: as §1

CP211 = tested on: CP211
How it was run: as §1

CP215 = tested on: CP215
How it was run: as §1

CP247 = tested on: CP247
How it was run: as §1

CP250 = tested on: CP250
How it was run: as §1

CP256 = tested on: CP256
How it was run: as §1

CP297 = tested on: CP297
How it was run: as §1

CP335 = tested on: CP335
How it was run: as §1

Dd2 = tested on: Dd2
How it was run: as §1

ECU = tested on: ECU
How it was run: as §1

GB4 = tested on: GB4
How it was run: as §1

N140 = tested on: N140
How it was run: as §1

P93_24 = tested on: P93_24
How it was run: as §1

PAD = tested on: PAD
How it was run: as §1

TAB113 = tested on: TAB113
How it was run: as §1

TAB165 = tested on: TAB165
How it was run: as §1

3D7 = tested on: 3D7
How it was run: as §1

CP262 = tested on: CP262
How it was run: as §1
Potency is the fitted concentration of half-maximal effect.

Row | Compound | Potency (AS120) | Potency (ATS95) | Potency (CP191) | Potency (CP211) | Potency (CP215) | Potency (CP247) | Potency (CP250) | Potency (CP256) | Potency (CP297) | Potency (CP335) | Potency (Dd2) | Potency (ECU) | Potency (GB4) | Potency (N140) | Potency (P93_24) | Potency (PAD) | Potency (TAB113) | Potency (TAB165) | Potency (3D7) | Potency (CP262)
1 | CC(C)CC1NC(=O)C(CCCN)NC(=O)C(C(C)C)NC(=O)C2CCCN2C(=O)C(Cc2ccccc2)NC(=O)C(CC(C)C)NC(=O)C(CCCN)NC(=O)C(C(C)C)NC(=O)C2CCCN2C(=O)C(Cc2ccccc2)NC1=O (stereo not drawn) (cyclo(FPV[Orn]LFPV[Orn]L); configuration not given here) | 2.8 nM (active) | 0.9 nM (active) | 2.8 nM (active) | 1.3 nM (active) | 1.1 nM (active) | 2.8 nM (active) | 2 nM (active) | 4 nM (active) | 1.2 nM (active) | 0.5 nM (active) | 1.1 nM (active) | 3.2 nM (active) | 0.5 nM (active) | 1.3 nM (active) | 2 nM (active) | 0.8 nM (active) | 2.2 nM (active) | 1.3 nM (active) | – | –
2 | CCC(Oc1ccccc1)C(=O)NC1C(=O)N2C1SC(C)(C)C2C(=O)O (stereo not drawn) | inactive | inactive | inactive | inactive | inactive | inactive | inactive | inactive | inactive | inactive | inactive | inactive | inactive | inactive | inactive | inactive | inactive | inactive | inactive | inactive
3 | CC(=O)OCC1=C(C(=O)O)N2C(=O)C(NC(=O)Cc3ccccc3)C2SC1 (stereo not drawn) | inactive | inactive | inactive | inactive | inactive | inactive | inactive | inactive | inactive | inactive | inactive | inactive | inactive | inactive | inactive | inactive | inactive | inactive | inactive | inactive

Source: PubChem BioAssay (NCATS)
